Compound activity: PubChem BioAssay, Sanford-Burnham Center for Chemical Genomics
Hits are enriched below; roughly 4% of the tested compounds scored in any of these assays.
tim10-1 inh: growth inhibitors of tim10-1 mutant yeast. S. cerevisiae tim10-1 ts strain growth, BacTiter-Glo, 24 h. inhibition, % at 20 µM. hit rate 2.2% among 330,000;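 active = inhibition of at least 40%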;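 note: mutant grown at 25 °C; 0% = DMSO wells with yeast and 100% = wells holding no yeast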
TIM10 inh: growth inhibitors of TIM10 yeast strain; hit rate 1.4% among 330,000; inhibition, % at 10 µM; AID 463195; S. cerevisiae TIM10 strain growth, BacTiter-Glo luminescence, 24 h;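 active = inhibition of 40% or more at the single tested concentration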;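 note: wild-type TIM10 isogenic control strain grown at permissive 25 °C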
NALP3 yeast inh: NALP3 inhibition in yeast. Yeast reconstituted NLRP3/ASC/caspase-1, beta-gal luminescence, 24 h. inhibition, % at 10 µM. hit rate 0.39% among 330,000. AID 2825;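 active = inhibition of 50% or more; inactive = inhibition below 50%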;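 note: plate controls were induced DMSO wells for no effect and uninduced yeast grown without galactose for full effect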
tim23-1 inh: tim23-1 yeast growth inhibition | S. cerevisiae tim23-1 growth, BacTiter-Glo luminescence, 24 h | inhibition, % at 20 µM | hit rate 1.3% among 330,000;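 active = growth inhibition of the mutant yeast at or above 50%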;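 note: temperature-sensitive mutant grown at 25 °C; plate controls were DMSO-treated mutant yeast for no effect and medium wells lacking yeast for full effect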
NALP1 yeast inh: inhibitors of NALP1 inflammasome in yeast; S. cerevisiae NALP1/ASC/caspase-1 growth, X-gal OD620, 72 h; inhibition, % at 10 µM; hit rate 0.61% among 280,000; AID 2071; in the data active = inhibition mostly above about 24%, no sharp cut-off; inactive = mostly below about 32%
tim10-1 conf: tim10-1 yeast growth inhibition, confirmed; shares compounds with tim10-1 inh; inhibition, % at 20 µM; S. cerevisiae tim10-1 ts strain growth, BacTiter-Glo, 24 h; hit rate 56% among 7,400;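 active = inhibition of yeast growth at or above a set limit in either of two repeat tests at 20 µM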;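 note: tim10-1 mutant grown at permissive 25 °C to find synthetic lethal compounds; 0% = DMSO yeast wells and 100% = medium wells without yeast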
Active calls of the source: *; · = no result shown.

SMILES	tim10-1 inh	TIM10 inh	NALP3 yeast inh	tim23-1 inh	NALP1 yeast inh	tim10-1 conf
CC1(c2ccccc2)NC(=O)N(CC(=O)Nc2ccc(N3CCOCC3)cc2N2CCOCC2)C1=O (stereo not given)	10	2	12	3	·	·
Cc1cc(C(F)(F)F)c(C#N)c(SCC(=O)Nc2nc3ccccc3s2)n1	3	15	21	25	-2	·
Cc1ccc2c(c1)c(N=O)c(O)n2Cc1ccc(Cl)cc1	49*	30	1	28	13	36*
O=C(NC(Cc1cccc(F)c1)C(=O)O)C1CCCCC1 (stereo not given)	4	1	19	6	·	·
Cc1ccc(-c2nn(-c3ccccc3)cc2C(N)=O)o1	0	17	26	-13	5	·
CCCCn1c(N)c(N(CCOC)C(=O)COC(=O)CSc2cc(C)c3ccccc3n2)c(=O)[nH]c1=O	-8	5	13	-4	·	·
O=[N+]([O-])c1ccccc1Nc1cccnc1	-9	-2	8	12	·	·
CCOC(=O)c1cnc2c(OC)cccc2c1Nc1ccc2c(c1)OCCO2	44*	35	5	42	16	32*
O=C(Nc1ccc(-n2cccn2)cc1)C1CCCCN1Cc1cccc2c1OCO2 (stereo not given)	26	-5	12	26	33	·
C1CN(CCN2CCOCC2)CCN1	24	-6	-2	4	-2	·
CC(C)n1c(O)c(N=NC(=O)C2COc3ccccc3O2)c2ccccc21 (stereo not given)	48*	29	25	40	-15	28
CCn1nc(NS(=O)(=O)c2ccc(C)cc2)c2cc3ccccc3nc21	44*	-9	12	34	14	-9
Cn1cccc1Cc1nnc(SCC(=O)Nc2ccc(F)cc2)n1CCc1ccccc1	42*	12	-7	38	22	20
c1ccc(-c2nc3nc4ccccc4nc3n2Cc2ccco2)cc1	41*	20	2	42	25	25
COc1cccc(CCNC(=O)CCc2nnc(-c3cc(C)oc3C)o2)c1	8	-2	-3	0	-1	·
O=C1CN(c2nc(-c3cccnc3)nc3sc4c(c23)CCCC4)CCN1	42*	30	1	-78	5	15
CC(C)N1CCN(Cc2cccn2-c2nccs2)CC1CCO (stereo not given)	8	19	8	-6	4	·
CCOC(=O)c1ccc2nc(CCC(=O)N[C@H](C(=O)OC)C(C)C)c(=O)n(CC)c2c1	9	13	5	4	18	·
Cc1cccc(N2CCN(C(=O)C3CCN(c4ncnc5c4nc4n5CCCCC4)CC3)CC2)c1C	56*	29	7	39	-11	22
NC(=O)c1ccccc1NC(=O)C1CCCO1 (stereo not given)	-8	-3	6	-4	4	·
O=C(c1cc2c(=O)n3ccccc3nc2s1)N1CCN(Cc2ccc3c(c2)OCO3)CC1	43*	40	13	42	-5	30
CC(=C/c1ccc(C(C)C)cc1)/C=N/NC(=O)CSc1ccccn1	47*	29	8	-1	9	20
O=C(/C=C/c1cccc(Br)c1)N1CCN(c2ccccn2)CC1	42*	-22	14	33	-13	24
O=C(O)c1cccc(Nc2nc(-c3ccccc3)nc3ccccc23)c1	15	5	10	-2	-12	·
C=CCOc1cccc(/C=C2\C(=O)N(Cc3ccc(C)cc3)C(C)=C2C(=O)OC)c1	36	31	1	25	8	·
SMILES	tim10-1 inh	TIM10 inh	NALP3 yeast inh	tim23-1 inh	NALP1 yeast inh	tim10-1 conf
COc1ccc(/C=N/NC(=O)c2cc(C34CC5CC(CC(C5)C3)C4)[nH]n2)cc1OC	28	26	8	38	25	·
CNC(=O)c1ncoc1-c1ccc(Cl)cc1	-21	2	20	-4	28	·
COCCCNC(=O)/C(C#N)=C/c1ccc(F)cc1	42*	13	8	48	14	27
CCC1=NN2C(=N)/C(=C\c3cccn3-c3cccc(Cl)c3)C(=O)N=C2S1	46*	35	14	37	-15	37*
Cc1ccn2c(NC3CCCC3)c(-c3cccs3)nc2c1	46*	21	18	33	-16	31*
CCCCc1ccc(S(=O)(=O)N2CCN(C(=O)c3ccco3)CC2)cc1	52*	23	4	34	29	32*
CNC(=S)Nc1ccc(N2CCCC2)c(S(=O)(=O)Nc2ccc(OC)cc2)c1	0	7	-1	2	·	·
COc1ccc(C(=O)O/N=C(\N)c2ccc(OC)c(OC)c2)c(OC)c1	38	4	8	30	7	·
COC(=O)c1c(NC(=O)C(=O)N2CCOCC2)sc2c1CCC2	24	11	28	22	14	·
Cc1c(C(=O)N2CCOCC2)oc2ccc(S(=O)(=O)N3CCCC3)cc12	8	7	10	-1	16	·
CC(C)c1csc(CN2CCC(n3nccc3NC(=O)Cc3ccccc3)CC2)n1	-2	-5	-1	-22	8	·
COc1ccc(C(=O)Nc2ccc(Cl)cc2C(=O)NCc2ccco2)cc1OC	43*	16	28	30	1	15
COCCCNC(=O)c1c(N)n(/N=C/c2cccs2)c2nc3ccccc3nc12	42*	28	6	15	6	-3
COc1ccc(-c2nnc(SCc3cc(C)ccc3C)n2N)cc1	42*	39	5	45	2	39*
O=C(CNc1cccc2ccccc12)N/N=C/C(Br)=C/c1ccccc1	41*	36	-5	48	-2	31*
Cc1nnsc1S(=O)c1ccc(Cl)cc1 (stereo not given)	0	15	-2	-6	-3	·
Clc1ccc2[nH]c3c(c2c1)CNCC3	8	11	7	15	17	·
CCOC(=O)c1c(C)[nH]c(=S)c(C#N)c1-c1ccc(Cl)cc1	54*	21	17	36	13	28
O=C(Cc1ccccc1F)Nc1cccc(S(=O)(=O)N2CCOCC2)c1	9	-1	-1	14	·	·
COc1cc(N=C2C(=O)N3c4c(cccc42)C(C)=CC3(C)C)cc(OC)c1	20	16	9	28	38	·
CC(C)(C)C(=O)CSc1ccc(S(=O)(=O)N2CCN(Cc3ccccc3)CC2)cn1	42*	24	16	39	·	36*
O=C(COc1ccccc1[N+](=O)[O-])N(Cc1cccc(Br)c1)C1CCS(=O)(=O)C1 (stereo not given)	15	22	14	15	-8	·
Cc1cccc(CNC(=O)c2ccccc2NC(=O)C2=CSCCO2)c1	21	0	18	15	15	·
Cc1cc(C)n2nc(SCC(=O)NC3CCCCC3)nc2n1	5	1	20	-8	9	·
OC1CCN(c2c3c(nc4cc(-c5ccc(F)cc5)nn24)CCC3)CC1	45*	28	12	25	-13	31
